Data as given in PubChem BioAssay (EPA / NIEHS).
Activity calls are given as the source filed them. Rule for the calls: active = hit-call score of the fitted dose curve at least 0.9, where 1 is the maximum; inactive = score below 0.9.

Legend:
Conditions in all cases: mRNA level, 48 h; actives raise or lower the signal
[1] = read-out: Protein phosphatase 2A (PPP2R4), PTPA (gene 5524); test: LTEA_HepaRG_PPP2R4: Life Technologies and Expression Analysis (LTEA) Assay for Protein phosphatase 2A (PPP2R4) using HepaRG (AID 2283522)
Method in brief: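 Readout is PPP2R4 transcript level by microfluidic qRT-PCR after 48 h chemical treatment of human HepaRG liver cells. Concentrations spanned 100 uM downward in half-log steps; gain or loss of signal was fitted relative to DMSO.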

[2] = read-out: Phosphatase and tensin (PTEN), PTEN (gene 5728); test: LTEA_HepaRG_PTEN: Life Technologies and Expression Analysis (LTEA) Assay for Phosphatase and tensin (PTEN) using HepaRG (AID 2283523)
Method in brief: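 HepaRG cells, 48 h after plating, exposed in duplicate for 48 h in serum-free induction medium to 8 half-log concentrations up to 100 uM (0.5% DMSO). PTEN mRNA by qRT-PCR, normalized to ACTB, GAPDH, POLR2A; bidirectional fit versus DMSO.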

[3] = read-out: solute carrier (SLC22A1), SLC22A1 (gene 6580); test: LTEA_HepaRG_SLC22A1: Life Technologies and Expression Analysis (LTEA) Assay for solute carrier (SLC22A1) using HepaRG (AID 2283524)
Method in brief: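 Differentiated human HepaRG cells in serum-free induction medium, exposed 48 h in duplicate to 8-point half-log series from 100 µM top in 0.5% DMSO. SLC22A1 mRNA by TaqMan qRT-PCR normalized to ACTB, GAPDH, POLR2A; bidirectional fit versus DMSO.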

[4] = read-out: Pyruvate Dehydrogenase Kinase 4 (PDK4), PDK4 (gene 5166); test: LTEA_HepaRG_PDK4: Life Technologies and Expression Analysis (LTEA) Assay for Pyruvate Dehydrogenase Kinase 4 (PDK4) using HepaRG (AID 2283525)
Method in brief: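 HepaRG cells plated 48 h, then switched to serum-free induction medium and exposed in duplicate for 48 h to 8 half-log concentrations from 100 uM in 0.5% DMSO. PDK4 mRNA measured by qRT-PCR, normalized to ACTB, GAPDH and POLR2A; bidirectional fit versus DMSO.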

[5] = read-out: NAD(P)H dehydrogenase [quinone] 1 (NQO1), NQO1 (gene 1728); test: LTEA_HepaRG_NQO1: Life Technologies and Expression Analysis (LTEA) Assay for NAD(P)H dehydrogenase [quinone] 1 (NQO1) using HepaRG (AID 2283526)
Method in brief: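 HepaRG, 48 h post-plating → serum-free induction medium → test chemical 48 h (duplicate, 100 uM top, half-log x8, 0.5% DMSO) → RNA isolation → qRT-PCR, ACTB/GAPDH/POLR2A normalization; bidirectional curve fit vs DMSO baseline.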

[6] = read-out: Nuclear factor erythroid 2-related factor 2 (Homo sapiens) (UniProt Q16236); test: LTEA_HepaRG_NFE2L2: Life Technologies and Expression Analysis (LTEA) Assay for Nuclear factor erythroid 2-related factor 2 (NFE2L2) Transcription Factor using HepaRG (AID 2283527);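 for outcome: TaqMan qRT-PCR transcript level normalised to ACTB GAPDH and POLR2A housekeeping genes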
Method in brief: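 Differentiated human HepaRG cells, serum-free induction medium, exposed 48 h in duplicate to eight half-log concentrations up to 100 uM in 0.5% DMSO. NFE2L2 mRNA by Fluidigm TaqMan qRT-PCR, normalised to ACTB, GAPDH, POLR2A; bidirectional change versus DMSO.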

[7] = read-out: succinate dehydrogenase complex iron sulfur subunit B (SDHB), SDHB (gene 6390); test: LTEA_HepaRG_SDHB: Life Technologies and Expression Analysis (LTEA) Assay for succinate dehydrogenase complex iron sulfur subunit B (SDHB) using HepaRG (AID 2283528)
Method in brief: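 Readout is SDHB transcript level by qRT-PCR, normalised to three housekeeping genes and fitted bidirectionally against 0.5% DMSO vehicle. Human HepaRG cells were treated for 48 h at up to 100 uM.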

[8] = read-out: Signal transducer and activator of transcription 3 (Homo sapiens) (UniProt P40763); test: LTEA_HepaRG_STAT3: Life Technologies and Expression Analysis (LTEA) Assay for Signal transducer and activator of transcription (STAT3) using HepaRG (AID 2283529)
Method in brief: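 Differentiated HepaRG cells, serum-free induction medium, dosed 48 h in duplicate, 8 half-log concentrations from 100 uM in 0.5% DMSO. STAT3 mRNA by qRT-PCR, normalised to ACTB, GAPDH, POLR2A; bidirectional fit versus DMSO.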

[9] = read-out: solute carrier (SLCO1B1), SLCO1B1 (gene 10599); test: LTEA_HepaRG_SLCO1B1: Life Technologies and Expression Analysis (LTEA) Assay for solute carrier (SLCO1B1) using HepaRG (AID 2283530)
Method in brief: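 HepaRG, serum-free induction medium, 48 h dosing, 8-pt half-log from 100 uM, 0.5% DMSO vehicle, duplicates. Readout: SLCO1B1 mRNA, qRT-PCR, ACTB/GAPDH/POLR2A normalization; up or down fit vs DMSO.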

[10] = read-out: sulfotransferase 2A1 (SULT2A1), SULT2A1 (gene 6822); test: LTEA_HepaRG_SULT2A1: Life Technologies and Expression Analysis (LTEA) Assay for sulfotransferase 2A1 (SULT2A1) using HepaRG (AID 2283531)
Method in brief: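 Transcript levels of SULT2A1, quantified by qRT-PCR and normalized to three housekeeping genes, serve as the readout. Human HepaRG cultures receive test chemicals for 48 h at up to 100 uM in half-log steps, with 0.5% DMSO vehicle.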

Sequence of Signal transducer and activator of transcription 3 (Homo sapiens) (P40763 whole entry, looked up): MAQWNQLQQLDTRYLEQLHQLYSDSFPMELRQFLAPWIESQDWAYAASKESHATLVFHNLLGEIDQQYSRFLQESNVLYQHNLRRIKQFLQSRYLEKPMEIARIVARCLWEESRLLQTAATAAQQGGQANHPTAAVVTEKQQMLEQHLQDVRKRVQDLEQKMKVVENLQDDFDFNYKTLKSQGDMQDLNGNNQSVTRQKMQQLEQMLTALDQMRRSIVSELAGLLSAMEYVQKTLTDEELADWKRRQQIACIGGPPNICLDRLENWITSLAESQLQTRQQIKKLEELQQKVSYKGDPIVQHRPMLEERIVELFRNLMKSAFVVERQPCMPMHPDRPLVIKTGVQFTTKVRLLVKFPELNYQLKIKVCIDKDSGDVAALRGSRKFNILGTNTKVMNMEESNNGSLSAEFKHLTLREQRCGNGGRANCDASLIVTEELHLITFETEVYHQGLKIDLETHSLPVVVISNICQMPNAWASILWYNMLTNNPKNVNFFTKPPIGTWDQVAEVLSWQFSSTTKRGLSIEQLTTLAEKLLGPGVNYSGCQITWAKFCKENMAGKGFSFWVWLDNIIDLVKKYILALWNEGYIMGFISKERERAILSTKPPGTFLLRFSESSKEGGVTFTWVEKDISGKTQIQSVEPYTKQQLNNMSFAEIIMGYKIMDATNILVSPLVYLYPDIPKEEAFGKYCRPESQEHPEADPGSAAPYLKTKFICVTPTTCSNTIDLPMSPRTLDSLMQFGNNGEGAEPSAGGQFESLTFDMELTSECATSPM
Sequence of Nuclear factor erythroid 2-related factor 2 (Homo sapiens) (Q16236 whole entry, looked up): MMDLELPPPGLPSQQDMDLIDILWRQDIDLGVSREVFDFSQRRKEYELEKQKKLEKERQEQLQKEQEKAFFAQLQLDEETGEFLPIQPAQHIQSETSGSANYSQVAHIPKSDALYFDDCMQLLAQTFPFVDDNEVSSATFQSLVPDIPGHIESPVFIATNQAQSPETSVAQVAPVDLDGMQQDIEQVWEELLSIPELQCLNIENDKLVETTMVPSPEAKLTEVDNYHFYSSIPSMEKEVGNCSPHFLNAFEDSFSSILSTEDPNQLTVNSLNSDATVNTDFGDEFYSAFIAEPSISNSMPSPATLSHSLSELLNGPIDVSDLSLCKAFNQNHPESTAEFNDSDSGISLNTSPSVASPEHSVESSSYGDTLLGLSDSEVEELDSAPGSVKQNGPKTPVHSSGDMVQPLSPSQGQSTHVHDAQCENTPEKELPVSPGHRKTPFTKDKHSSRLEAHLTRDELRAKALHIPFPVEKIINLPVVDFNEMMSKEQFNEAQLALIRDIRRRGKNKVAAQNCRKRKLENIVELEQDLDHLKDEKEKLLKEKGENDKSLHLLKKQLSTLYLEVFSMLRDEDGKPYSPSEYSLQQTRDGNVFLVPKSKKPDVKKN

## CC(C)COC(=O)c1ccccc1C(=O)OCC(C)C
[1]
  outcome: inactive
[2]
  outcome: inactive
[3]
  outcome: inactive
[4]
  outcome: inactive
[5]
  outcome: inactive
[6]
  outcome: inactive
[7]
  outcome: inactive
[8]
  outcome: inactive
[9]
  outcome: inactive
[10]
  outcome: inactive

## Cn1cc(-c2ccccc2)c(=O)c(-c2cccc(C(F)(F)F)c2)c1
[1]
  outcome: inactive
[2]
  outcome: inactive
[3]
  outcome: inactive
[4]
  AC50: 50 µM (active)
[5]
  outcome: inactive
[6]
  AC50: 20.9 µM (active)
[7]
  outcome: inactive
[8]
  outcome: inactive
[9]
  outcome: inactive
[10]
  AC50: 9.92 µM (active)

## CC(C)(O)c1cnn2c(-c3ccc(F)c(-c4c(F)cccc4C#N)c3)cnc2n1
[1]
  outcome: inactive
[2]
  outcome: inactive
[3]
  AC50: 9.92 µM (active)
[4]
  outcome: inactive
[5]
  outcome: inactive
[6]
  AC50: 6.33 µM (active)
[7]
  outcome: inactive
[8]
  outcome: inactive
[9]
  outcome: inactive
[10]
  outcome: inactive

## CC(C)(OOC(C)(C)c1ccccc1)c1ccccc1
[1]
  outcome: inactive
[2]
  outcome: inactive
[3]
  outcome: inactive
[4]
  outcome: inactive
[5]
  outcome: inactive
[6]
  outcome: inactive
[7]
  outcome: inactive
[8]
  outcome: inactive
[9]
  outcome: inactive
[10]
  outcome: inactive

## CC(C)(C)OOC(C)(C)CCC(C)(C)OOC(C)(C)C
[1]
  outcome: inactive
[2]
  outcome: inactive
[3]
  outcome: inactive
[4]
  outcome: inactive
[5]
  outcome: inactive
[7]
  outcome: inactive
[8]
  outcome: inactive
[9]
  outcome: inactive
[10]
  outcome: inactive

## CN(C)[C@@H]1C(=O)C(C(N)=O)=C(O)[C@@]2(O)C(=O)C3=C(O)c4c(O)cccc4[C@@](C)(O)[C@H]3C[C@@H]12
[1]
  outcome: inactive
[2]
  outcome: inactive
[3]
  outcome: inactive
[4]
  outcome: inactive
[5]
  outcome: inactive
[6]
  outcome: inactive
[7]
  outcome: inactive
[8]
  outcome: inactive
[9]
  outcome: inactive
[10]
  outcome: inactive

## CCCCCOC(=O)c1ccccc1C(=O)OCCCCC
[1]
  outcome: inactive
[2]
  outcome: inactive
[3]
  outcome: inactive
[4]
  outcome: inactive
[5]
  outcome: inactive
[7]
  outcome: inactive
[8]
  outcome: inactive
[9]
  outcome: inactive
[10]
  outcome: inactive

## O=[N+]([O-])c1ccc(Oc2ccc(Cl)cc2Cl)cc1
[1]
  outcome: inactive
[2]
  outcome: inactive
[3]
  outcome: inactive
[4]
  AC50: 11.3 µM (active)
[5]
  outcome: inactive
[7]
  outcome: inactive
[8]
  outcome: inactive
[9]
  outcome: inactive
[10]
  outcome: inactive

## Clc1ccc(C(c2ccc(Cl)cc2)C(Cl)(Cl)Cl)cc1
[1]
  outcome: inactive
[2]
  outcome: inactive
[3]
  outcome: inactive
[5]
  outcome: inactive
[6]
  outcome: inactive
[7]
  AC50: 17 µM (active)
[8]
  outcome: inactive
[9]
  outcome: inactive
[10]
  outcome: inactive

## CCCCOC(=O)c1ccccc1C(=O)OCc1ccccc1
[1]
  AC50: 0.349 µM (active)
[2]
  outcome: inactive
[3]
  outcome: inactive
[5]
  outcome: inactive
[6]
  outcome: inactive
[7]
  outcome: inactive
[8]
  outcome: inactive
[9]
  outcome: inactive
[10]
  outcome: inactive

## O=C1CCCO1
[1]
  outcome: inactive
[2]
  AC50: 82.9 µM (active)
[3]
  outcome: inactive
[4]
  outcome: inactive
[5]
  AC50: 50 µM (active)
[7]
  outcome: inactive
[8]
  outcome: inactive
[9]
  outcome: inactive
[10]
  outcome: inactive

## CCCCC(CC)COC(=O)c1ccc(C(=O)OCC(CC)CCCC)c(C(=O)OCC(CC)CCCC)c1 (configuration not stated)
[1]
  outcome: inactive
[2]
  outcome: inactive
[3]
  outcome: inactive
[5]
  outcome: inactive
[6]
  outcome: inactive
[7]
  outcome: inactive
[8]
  outcome: inactive
[9]
  outcome: inactive
[10]
  outcome: inactive

## CO[C@@H]1[C@H](OC(=O)NC(=O)CCl)CC[C@]2(CO2)[C@H]1[C@@]1(C)O[C@@H]1CC=C(C)C
[1]
  outcome: inactive
[2]
  outcome: inactive
[3]
  outcome: inactive
[5]
  outcome: inactive
[6]
  outcome: inactive
[7]
  outcome: inactive
[8]
  outcome: inactive
[9]
  outcome: inactive
[10]
  outcome: inactive

## ClC1=C(Cl)[C@]2(Cl)[C@H]3[C@H]([C@@H]4C=C[C@H]3C4)[C@@]1(Cl)C2(Cl)Cl
[1]
  outcome: inactive
[2]
  outcome: inactive
[3]
  AC50: 9.92 µM (active)
[4]
  outcome: inactive
[5]
  outcome: inactive
[7]
  outcome: inactive
[8]
  outcome: inactive
[9]
  outcome: inactive
[10]
  outcome: inactive

## c1ccc(C2CO2)cc1 (configuration not stated)
[1]
  outcome: inactive
[2]
  outcome: inactive
[3]
  outcome: inactive
[4]
  outcome: inactive
[5]
  outcome: inactive
[7]
  outcome: inactive
[8]
  outcome: inactive
[9]
  outcome: inactive
[10]
  outcome: inactive

## Cc1ccc(N=C=O)cc1N=C=O
[1]
  outcome: inactive
[2]
  outcome: inactive
[3]
  AC50: 30.6 µM (active)
[5]
  AC50: 38.9 µM (active)
[6]
  outcome: inactive
[7]
  outcome: inactive
[8]
  outcome: inactive
[9]
  outcome: inactive
[10]
  AC50: 31.4 µM (active)

## O=C(Nc1ccccc1)c1ccccc1I
[1]
  outcome: inactive
[2]
  outcome: inactive
[3]
  AC50: 31.1 µM (active)
[4]
  AC50: 9.92 µM (active)
[5]
  outcome: inactive
[7]
  outcome: inactive
[8]
  outcome: inactive
[9]
  outcome: inactive
[10]
  outcome: inactive

## O=C(O)C1C2CCC(O2)C1C(=O)O (configuration not stated)
[1]
  outcome: inactive
[2]
  outcome: inactive
[3]
  AC50: 70.7 µM (active)
[4]
  outcome: inactive
[5]
  outcome: inactive
[7]
  outcome: inactive
[8]
  outcome: inactive
[9]
  AC50: 69 µM (active)
[10]
  AC50: 76 µM (active)

## CCC[CH2][Sn]([Cl])([CH2]CCC)[CH2]CCC
[1]
  outcome: inactive
[2]
  outcome: inactive
[3]
  AC50: 1.49 µM (active)
[4]
  outcome: inactive
[5]
  AC50: 15.8 µM (active)
[7]
  AC50: 50 µM (active)
[8]
  AC50: 15.3 µM (active)
[9]
  AC50: 2.3 µM (active)
[10]
  AC50: 1.63 µM (active)

## Brc1ccc(Oc2ccccc2)cc1
[1]
  outcome: inactive
[2]
  outcome: inactive
[3]
  outcome: inactive
[5]
  outcome: inactive
[6]
  outcome: inactive
[7]
  outcome: inactive
[8]
  outcome: inactive
[9]
  outcome: inactive
[10]
  outcome: inactive

## N#CC(Br)(Br)C(N)=O
[1]
  outcome: inactive
[2]
  outcome: inactive
[3]
  outcome: inactive
[4]
  outcome: inactive
[5]
  outcome: inactive
[7]
  outcome: inactive
[8]
  outcome: inactive
[9]
  outcome: inactive
[10]
  outcome: inactive

## ClCCOCCCl
[1]
  outcome: inactive
[2]
  outcome: inactive
[3]
  outcome: inactive
[4]
  outcome: inactive
[5]
  outcome: inactive
[7]
  outcome: inactive
[8]
  outcome: inactive
[9]
  outcome: inactive
[10]
  outcome: inactive

## CCN(CC)N=O
[1]
  outcome: inactive
[2]
  outcome: inactive
[3]
  outcome: inactive
[5]
  outcome: inactive
[6]
  outcome: inactive
[7]
  outcome: inactive
[8]
  outcome: inactive
[9]
  outcome: inactive
[10]
  outcome: inactive
